Results published in PubChem BioAssay AID1239 (SRMLSC, 2008).
The whole screen tested about 190,000 compounds, of which about 3,100 (1.6%) were called active. The full list was thinned out, with actives kept by preference. Values without a mark were called inactive. No stated cut-off is given here; in the data, active means fold change above about 3.3; inconclusive means no clear call, values can overlap the other calls; inactive means below that.

Assay: activators of NF-kB expression in neurons, primary screen, cell-based, HTS (AID 1239)
Settings: human neuronal cells, NF-kB reporter expression; at 12.5 µM; hits give high values

Row | Structure (SMILES) | fold change
1 | Cc1ccc(S(=O)(=O)/N=C(\N)c2ccc(F)cc2)cc1 | 1.11
2 | Cc1ccc2c(c1)C(O)(CC(=O)c1cccc(-n3cccc3)c1)C(=O)N2 (stereo not drawn) | 1.11
3 | Cc1ccc(C(=O)OCc2nc(N)nc(Nc3ccccc3C)n2)cc1 | 0.92
4 | COc1ccc2nc(Nc3nc(-c4cc5ccccc5oc4=O)cs3)sc2c1 | 1.2
5 | CCOC(=O)/C(C#N)=C/c1ccc(N2CCN(Cc3ccccc3)CC2)cc1 | 0.98
6 | N/C(=N\OC(=O)c1ccc([N+](=O)[O-])cc1)c1ccccn1 | 5.12 (active)
7 | CN(NC(=O)c1ccccc1)c1nc2ccccc2nc1C(F)(F)F | 1.32
8 | COc1cccc(CNC(=O)CCC2CCCN(C(=O)c3ccoc3C)C2)c1 (stereo not drawn) | 1.11
9 | NS(=O)(=O)c1ccc(Nc2nc(-c3ccccc3)cs2)cc1 | 1.18
10 | O=c1oc(/C=C/c2ccccc2)nc2ccccc12 | 4.63 (active)
11 | O=C(Cc1ccccc1)NC(=S)Nc1ccc(N2CCCCC2)cc1 | 1.04
12 | CCOc1ccc2nc(NCCNC(=O)C(C)(C)C)c(C)cc2c1 | 1.12
13 | CCOC(=O)/C(=N\Nc1ccccc1Cl)N(C)C1CCS(=O)(=O)C1 (stereo not drawn) | 0.99
14 | COc1cc(SC)ccc1C(=O)NCCOc1ccccc1Cl | 5.99 (active)
15 | OCCNCc1cccc(OCc2ccccc2Cl)c1 | 0.98
16 | CCSc1nnc(NC(=O)Cc2ccccc2OC)s1 | 1.18
17 | Cc1csc(NC(=O)CN2CCCCCC2)n1 | 1.18
18 | C/C(=N/OC(=O)c1c(-c2c(F)cccc2Cl)noc1C)c1cnccn1 | 1.2
19 | COC(=O)c1ccc(COC(=O)c2cnccn2)cc1 | 1.22
20 | O=C(Nc1ccccc1)c1ccccc1NC(=O)C(F)(F)F | 0.9
21 | COc1ccc(-c2noc(CSc3ccc(C)cc3)n2)cc1 | 1.04
22 | CN(c1ccc(C(=O)NCCC2=CCCCC2)cc1)S(C)(=O)=O | 3.37 (active)
23 | c1ccc(Nc2nc(-c3ccncc3)cs2)nc1 | 7.4 (active)
24 | O=C(Nc1cccc(Cl)c1N1CCOCC1)c1ccc2c(c1)OCCO2 | 0.72
25 | COc1ccc(Nc2nc(-c3ccccc3)cs2)cc1 | 12.5 (active)
26 | O=C(Nc1cccn(Cc2ccccc2Cl)c1=O)NC1CCCCC1 | 1.26
27 | Cc1nonc1NC(=O)CSc1nc2ccccc2cc1C#N | 1.83
28 | O=C(COc1ccccc1[N+](=O)[O-])NC1CC1 | 1.17
